Assay results taken from PubChem BioAssay AID1527 (The Scripps Research Institute Molecular Screening Center, 2009).
The campaign covered roughly 290,000 compounds. About 2,600 (0.9%) were called active. This excerpt belongs to a sample that is enriched for actives. Unmarked numbers belong to inactive results.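 How the source made its calls: active means inhibition above the mean of all tested compounds plus 3 SD, cutoff set per screening run (cut at about 7.5% in these data); inactive means the rest.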

These compounds were tested on VIM-2 metallo-beta-lactamase (Pseudomonas aeruginosa) (assay: inhibition of VIM-2 nitrocefin hydrolysis – biochemical, epi-absorbance readout, Pseudomonas aeruginosa enzyme, primary screen (AID 1527;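 further: red hydrolysis product quenches plate fluorescence so inhibitors raise well fluorescence; 0% = enzyme with DMSO and 100% = DMSO without enzyme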)). Conditions: purified VIM-2, nitrocefin hydrolysis, epi-absorbance fluorescence; at 5.6 µM; stronger effect = higher value.
Compound COc1cc2nc(N3CCN(C(=O)[C@@H]4CCCO4)CC3)nc(N)c2cc1OC has an inhibition of -2.29%.
Compound CCN1CCN(C(=O)Cc2coc3cc(C)cc(C)c23)CC1 has an inhibition of -5.4%.
With COCCNC(=O)CN1C2CCC1CC(O)(c1cccnc1)C2 (stereo not given) the inhibition was -2.88%.
For COc1ccc(-n2c(-c3ccccc3)nc3ccccc3c2=O)cc1, the inhibition was -3.17%.
Work on Cc1cc2ccccn2c1C(C[N+](=O)[O-])c1c(F)cccc1Cl (stereo not given) yielded an inhibition of 0.92%.
For Cc1cc(=O)oc2c(C)c(OCC(=O)N3CCN(Cc4ccc5c(c4)OCO5)CC3)ccc12, the inhibition was 41.5% (active).
With Fc1ccc(N2CCN(Cc3ccc4c(c3)OCO4)CC2)cc1 the inhibition was -2.76%.
O=C(Cc1ccccc1[N+](=O)[O-])N1CCN(Cc2ccc3c(c2)OCO3)CC1 showed an inhibition of 1.82%.
Work on CN(C)CC1CCCCC1OC(=O)c1ccc(Cl)c(Cl)c1 (stereo not given) yielded an inhibition of 0.42%.
Cc1cc(OCc2cc(C(=O)O)oc2C)c2c3c(c(=O)oc2c1)CCCC3 was tested, and the inhibition was 56.6% (active).
O=C(N/N=C/c1c(O)n(C2CC2)c(=S)[nH]c1=O)c1ccccc1Cl was tested, and the inhibition was -1.56%.
Work on CCOC(=O)C1(CCc2ccccc2)CCN(Cc2ccco2)CC1 yielded an inhibition of -1.92%.
For COC(=O)COc1cc(C)cc2oc(=O)c3c(c12)CCCC3, the inhibition was 8.38% (active).
In the case of CNC(=O)O/N=C(\N)Cc1csc2ccc(Cl)cc12, the inhibition is reported as -0.28%.
CC(=O)c1c(C)n(C(C)C)c2ccc(O)cc12 gave an inhibition of -2.19%.
